In the library only some 4.1% were active in any assay of this set; here they are far more common.
hgDAF-12 ag: agonists of H. glycines DAF-12 nuclear receptor; HEK293 GAL4-hgDAF12 UAS-luciferase reporter, agonist luminescence; normalized to butyrate control; activation, % at 6.8 µM; 370,000 tested, 1.8% active; AID 687014;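 active = activation above a cutoff set at the mean of all screened compounds plus 3 SD, cut at about 10% in these data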
DAX1 inh-1: blocks DAX1 repression of SF-1 activated StAR promoter; HEK293T StAR-luciferase reporter, SF-1/DAX-1 repression relief; inhibition, % at 6.8 µM; 370,000 tested, 1.1% active;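 active = inhibition above the mean over all tested compounds plus 3 SD, cut at about 3.6% in these data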;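 note: higher inhibition means more luminescence from relief of DAX-1 repression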
DAX1 inh-2: NR0B1 (DAX1) inhibition | inhibition, % at 6.75 µM | 340,000 tested, 0.99% active | HEK293 Gal4-DAX1 luciferase reporter, luminescence;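 active = inhibition above the mean over all tested compounds plus 3 SD, cut at about 4.2% in these data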;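 note: inhibition shows as a rise in luminescence from relieved DAX1 repression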
Target sequence (P51843 207-470 limits assumed): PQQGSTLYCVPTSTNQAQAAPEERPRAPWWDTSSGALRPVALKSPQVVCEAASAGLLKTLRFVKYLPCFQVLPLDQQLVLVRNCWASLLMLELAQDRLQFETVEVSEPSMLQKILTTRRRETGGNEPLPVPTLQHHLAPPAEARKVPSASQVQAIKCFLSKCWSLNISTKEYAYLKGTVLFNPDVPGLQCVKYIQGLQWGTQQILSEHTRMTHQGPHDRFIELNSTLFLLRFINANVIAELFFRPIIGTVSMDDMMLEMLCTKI
ssDAF12 agonist: activators of S. stercoralis DAF-12 nuclear receptor; HEK293 ssDAF-12/GRIP1 lit1-tk-luc reporter, luminescence; % of 3 µM dafachronic acid response; activation, % at 6.8 µM; 370,000 tested, 1% active; AID 652126;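 active = activation above the mean over all tested compounds plus 3 SD, cut at about 0.9% in these data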
hcDAF12 agonist: H. contortus DAF-12 activation, primary screen | HEK293 hcDAF-12 lit1-tk-luc reporter, luminescence; 0% DMSO, 100% Δ7-dafachronic acid | activation, % at 6.8 µM | 370,000 tested, 1.4% active | AID 652067;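 active = activation above the mean of all tested compounds plus 3 SD, cut at about 5.5% in these data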
Hits are given with their value; n = inactive; x = no result shown.

SMILES	hgDAF-12 ag	DAX1 inh-1	DAX1 inh-2	ssDAF12 agonist	hcDAF12 agonist
O=C(O)C1(Nc2ccc(Cl)cc2)CCCC1	n	n	5.3	n	n
COc1ccc(-c2cc3cc(OC)c(OC)cc3c(C)n2)cc1	11	n	n	n	n
Cc1cccc2sc(NC(=O)[C@@H]3CCCN3C(=O)c3cccs3)nc12	n	n	n	n	n
O=C(Nc1ccc(Cl)cc1)c1ccc2snnc2c1	11	n	n	n	6.2
COc1cc2sc(NC(=O)c3ccco3)nc2cc1Cl	12	n	6.7	n	n
COc1ccc(CN2C(=O)COc3ccccc3C2c2nnnn2C2CCCCC2)cc1 (centres undefined)	n	n	x	n	n
Cc1occc1-c1nnc(SCC(=O)NCc2ccc(Cl)cc2)n1-c1ccccc1	n	n	x	n	n
Cc1cc(NC(=O)c2ccccc2)ncc1NC(=O)c1cccs1	n	n	n	n	n
COc1ccc(NC(=O)C(=S)NC2CCCCC2)cc1	12	n	n	n	n
CN(C)c1nc2ccccc2n(C)c1=O	n	n	n	n	n
O=C(NC1CCCC1)[C@@H]1CCCN1C(=O)[C@H](Cc1cccnc1)NC(=O)N1CCOCC1	n	n	x	n	n
Cc1cc(C)cc(C(=O)NCCCc2ccccc2)c1	n	n	n	n	n
Cc1cccc(NC(=O)c2cnc3n(c2=O)CCS3)c1	n	n	n	n	n
COc1ccc2c(=O)c(-c3ccc4c(c3)OCO4)coc2c1	17	n	n	n	5.7
O=S(=O)(Nc1cccc(-c2ccc(N3CCCCCC3)nn2)c1)c1ccc(C(F)(F)F)cc1	n	n	n	n	6.4
C[C@H](c1ccccc1)N1C[C@@H](COCc2ccccc2)Oc2cc(N3CC[C@@H](O)C3)ccc2S1(=O)=O	n	3.9	x	n	n
CC1(C)CC(=O)C2=C(C1)OC(N)=C(C#N)C21C(=O)N2CCCc3cccc1c32 (centres undefined)	n	n	n	1.0	n
O=C(CSc1nnc(-c2cccs2)n1-c1cccc(Cl)c1)c1cccc2c1OCCO2	n	n	6.1	n	n
CCOC(=O)[C@@]12CN(C(=O)OC(C)(C)C)CC=C1N(Cc1ccc(OC)cc1)C(=O)[C@H]2CC(=O)N1CCN(C(=O)C2CC2)CC1	n	n	x	n	n
O=C(Nc1ccc2ccccc2c1)c1cccc([N+](=O)[O-])c1	12	n	n	n	n
COc1ccc(C2CC(c3ccccc3)=NN2c2ccc(N)cc2)cc1 (centres undefined)	10.7	n	n	n	n
COc1cccc(CNC(=O)CCNS(=O)(=O)c2cccc3nsnc23)c1	n	n	8.6	n	n
COc1ccc(-c2cn3nc4c(nc3n2)CCCC4)cc1	n	n	n	n	n
CCn1cnc2sc(C(=O)Nc3ccc4c(c3)OCO4)c(C)c2c1=O	13	n	n	n	n
Cc1c(C(=O)N(Cc2ccco2)Cc2cccs2)oc2ccccc12	n	n	5.5	1.1	n
SMILES	hgDAF-12 ag	DAX1 inh-1	DAX1 inh-2	ssDAF12 agonist	hcDAF12 agonist
COC(=O)[C@]1(CNS(=O)(=O)c2ccc(F)cc2)CC(=O)N(C)[C@@H]1c1ccccc1	n	n	x	n	n
O=C(NC1CCCC1)C1CCCN1C(=O)Nc1ccccc1Cl (centres undefined)	n	n	n	n	n
COc1ccc(-n2c(SCC(=O)Nc3cc(C)c(NC(=O)c4ccccc4)cc3OC)nnc2-c2ccco2)cc1	n	n	x	n	n
Cc1cccc2c(C(=O)O)c3cccc(C)c3nc12	n	n	n	1.3	n
COc1cccc(C(=O)Nc2ccc(N(C)C)cc2)c1OC	12	n	n	n	n
CN(C)c1ccc(/C=N/NC(=O)c2sccc2-n2cccc2)cc1	10.8	n	n	n	n
CCN(CC)S(=O)(=O)c1ccc2c(c1)nc(-c1ccccn1)n2C	n	n	n	n	6.2
CCCCCOC(=O)c1[nH]c2c(c1C)C(=O)C(C(=O)OC)C(C)C2 (centres undefined)	n	n	n	n	n
CCN(CC)c1ccc(NC(=S)Nc2ccc(F)cc2)cc1	12	n	n	n	n
CCOC(=O)CC[C@@H]1CC[C@]2(CCCN(Cc3nccn3C)C2)O1	n	n	x	n	n
Cc1cc(/C=C(/C#N)C(=O)Nc2ccccc2)c(C)n1-c1cccnc1	11	n	n	n	n
COc1ccc([N+](=O)[O-])cc1NC(=O)CSCc1ccc(Br)cc1	n	n	n	1.0	n
CCOc1ccccc1NC(=O)C(C)N1C(=O)c2ccccc2S1(=O)=O (centres undefined)	n	3.7	n	n	n
Cc1cc2nc(CSc3ccc(Cl)cc3)cc(=O)n2[nH]1	n	n	11	n	n
CCNC(=S)NNC(=O)CC(C)C	n	n	6.7	n	n
CC(=O)Nc1ccc(C(=O)Nc2ccc(S(=O)(=O)NCC3CCCO3)cc2)cc1 (centres undefined)	n	n	n	n	n
O=C(O/N=C1/CCCc2occc21)c1ccc(Cl)cc1Cl	n	n	6.8	n	n
Clc1ccc(Cl)c2sc(N3CCOCC3)nc12	n	n	n	n	n
O=C(Nc1nc(-c2ccc3c(c2)OCO3)cs1)C1COc2ccccc2O1 (centres undefined)	n	n	n	n	n
COc1nc(OC)nc(N2CCC(C(=O)N(C)Cc3ccccc3F)CC2)n1	n	n	x	n	n
N#Cc1ccc(/C=C2\CC3(OC(=O)c4ccccc4)CCCN2C3)cc1 (centres undefined)	n	n	x	n	n
CCCCOCCCNC(=O)C[C@H]1C[C@@]2(C(=O)OC)C(=C[C@H](C3CCCC3)O[C@@H]2C)N(Cc2ccco2)C1=O	n	n	x	n	n
COC(=O)c1ccc2nc(-c3ccc(F)cc3)c(CC3CCCCC3)n2c1	n	n	x	1.1	n
CCc1noc(C)c1C(=O)NCCc1ccc(F)cc1	n	n	n	n	n
Nc1c(C(=O)O)cnc2c(-c3ccc(Cl)cc3)cnn12	11.7	n	n	1.0	6.4
SMILES	hgDAF-12 ag	DAX1 inh-1	DAX1 inh-2	ssDAF12 agonist	hcDAF12 agonist
COC(=O)[C@]12CCCCC=C1N(Cc1ccc(OC)cc1)C(=O)[C@@H]2CC(=O)NCc1cccs1	n	n	x	n	n
COC(=O)CNC(=O)COC(=O)/C=C/c1ccccc1[N+](=O)[O-]	n	n	n	2.0	n
Nc1ccc2c(c1)C(=O)C(=O)c1ccccc1-2	n	n	n	n	n
CCc1ccc(NC(=O)c2ccccc2NC(=O)C2CCCO2)cc1 (centres undefined)	12.9	n	n	n	n
COc1ccc(Cn2cc(CN3[C@@H](C)COc4cc(Br)ccc4S3(=O)=O)nn2)cc1	n	n	x	n	n
Cc1cc2nc(/C=C/c3cccnc3)[nH]c2cc1C	n	4.0	n	1.7	6.4
COC(=O)[C@]12C[C@H](CC(=O)NCC34CC5CC(CC(C5)C3)C4)C(=O)N(CCc3ccc(OC)c(OC)c3)C1=C[C@H](C1CCCC1)O[C@@H]2C	n	n	x	n	n
Cc1ccc(CN2CCN(/N=C/c3ccccc3)CC2)cc1	n	n	7.7	n	n
COC(=O)c1cc(-c2cc3ccccc3s2)c(=O)n2c1CCC2	n	n	x	n	n
